Screening results from PubChem BioAssay.
Shown is part of a subset that was picked to be rich in hits.
miR-122 inh = miR-122 suppressors via Renilla sensor increase, primary screen, cell-based, Huh7 psiCHECK-miR122, Renilla luciferase, single point. 340,000 tested, 0.14% active. activation, % at 12.5 µM. AID 623901, 2012. 48 h;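 active = mean activation of 30% or more, with every replicate also reaching 30%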;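 also: higher luciferase signal means stronger suppression of miR-122 activity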
Of the large screens only hits and unclear results are named; the others gave an inactive call.

COc1ccc(-c2ccc3c(c2)CN(C(=S)NCCc2ccccc2)Cc2cnnn2-3)cc1	none
C=C1C(=O)OC2C1CCC(C)C1(O)C=CC(=O)C21C (stereo unspecified)	none
Cc1ccc(C(=O)Nc2ccc(Cl)cc2C(=O)c2ccccc2)cc1	none
CC(=O)OC1(Cc2ccccc2)CN2CCC1c1ccccc12 (stereo unspecified)	miR-122 inh 36
COc1ccc(C2SCC(=O)Nc3c2c(=O)[nH]n3C2CCCCCC2)cc1 (stereo unspecified)	miR-122 inh 37.0
CCN(CC)S(=O)(=O)c1ccc(C)c(NCC(=O)Nc2ccc(C#N)c(Cl)c2)c1	none
